According to ChEMBL document CHEMBL1157539, “Thousands of chemical starting points for antimalarial lead identification” (Nature, 2010):

What follows are compounds tested on Plasmodium falciparum (assay: GSK_TCMDC: Inhibition of Plasmodium falciparum Dd2 in whole red blood cells, using parasite LDH activity as an index of growth. Test compounds present at 2uM).
Assay type: functional

**Q.** Which Inhibition does the source give for `CCCNC(=O)C1Cc2cc(OC)c(OC)cc2C2(N1)C(=O)N(Cc1cccc(OC)c1)c1ccccc12` (stereo not given) here?
**A.** 63%

**Q.** For `CCc1c[nH]c2c(N3CCCS3(=O)=O)cc(C(=O)N[C@@H](Cc3ccccc3)[C@H](O)CNC3CCCCC3)cc12.O=CO`, which Inhibition is on record?
**A.** 89%

**Q.** For `Cc1ccc(CNC(=O)[C@H](Cc2ccccc2)Nc2cc(C)nc(Nc3ccccc3)n2)cc1.O=C(O)C(F)(F)F`, which Inhibition is on record?
**A.** 91%

**Q.** How did the Inhibition turn out when `NC(=O)c1cccc(C(=O)Nc2cccc(-c3cccc(-c4nc5ccccc5[nH]4)c3)c2)c1` was run?
**A.** 78%

**Q.** For `CCOc1ncccc1CN1CCC(N2CCc3cc(NC(=O)c4cc(C)on4)ccc32)C1` (stereo not given), which Inhibition is on record?
**A.** 96%

**Q.** `CCCCCCOc1ccc(N2C(N)=NC(N)=NC2(C)C)cc1.Cl` was tested. Which Inhibition did it give?
**A.** 0%

**Q.** `CC(C(=O)NC1CCN(c2ccnc(Nc3ccc(F)cc3)n2)C1)c1ccc(Cl)cc1` (stereo not given) was tested. Which Inhibition did it give?
**A.** 90%

**Q.** How did the Inhibition turn out when `Cc1ccc(NC(=O)c2ccc(N3CCC(c4ccccc4C)CC3)nc2)cc1.O=C(O)C(F)(F)F` was run?
**A.** 72%

**Q.** For `Cc1cccc2nc(-c3ccc(-c4ccc(CN5CCN(CCN6CCOCC6)CC5)cc4)s3)[nH]c12.O=C(O)C(F)(F)F`, which Inhibition is on record?
**A.** 99%

**Q.** With `Cc1cccc2nc(-c3ccc(-c4ccc(NC(=O)C(=O)c5cccn5C)cc4)cc3)[nH]c12` as the compound, how does the Inhibition read?
**A.** 15%

**Q.** `O=C(O)C(F)(F)F.OCCN1CCN(Cc2ccc(-c3cccc(-c4nc5cc(C(F)(F)F)ccc5[nH]4)c3)cc2)CC1` was tested. Which Inhibition did it give?
**A.** 83%

**Q.** With `CCCc1cc(=O)[nH]c(-n2nc(C)cc2NC(=O)C(CC)c2ccccc2)n1` (stereo not given) as the compound, how does the Inhibition read?
**A.** 63%

**Q.** `COc1ccc2c(c1)ncn2-c1cc(OCc2ccncc2Br)c(C(N)=O)s1` was tested. Which Inhibition did it give?
**A.** 50%

**Q.** How did the Inhibition turn out when `O=C(C=Cc1ccc(Cl)c(Cl)c1)NCCCCCN1CCC(CCNC(=O)c2ccc3c(c2)OCO3)CC1` was run?
**A.** 2%

**Q.** Which Inhibition does the source give for `CCCNCc1ccc(-c2ccc(CN(CCOC)C(=O)c3ccco3)cc2)nc1.O=C(O)C(F)(F)F` here?
**A.** 21%

**Q.** For `Cc1nc2nc(N)nc(N)c2c(C)c1Cc1cccc(C(F)(F)F)c1.Cl`, which Inhibition is on record?
**A.** 23%

**Q.** For `CC(=O)Nc1cccc(C(=O)Nc2ccc(-c3cccc(-c4nc5cccc(C)c5[nH]4)c3)cc2)c1`, which Inhibition is on record?
**A.** 50%

**Q.** With `COc1cc(C)nc2ccc(NC(=O)COCC(=O)Nc3ccc4nc(C)cc(OC)c4c3)cc12` as the compound, how does the Inhibition read?
**A.** 41%

**Q.** `Oc1ccc2[nH]c(-c3cccc(F)c3)nc2c1CN1CCCC1` was tested. Which Inhibition did it give?
**A.** 47%

**Q.** How did the Inhibition turn out when `Cc1[nH]cnc1CSCCN/C(=N\C#N)NCCCCCCCCN/C(=N/C#N)NCCSCc1nc[nH]c1C` was run?
**A.** 48%

**Q.** With `C=CCOC(=O)N1CCC(CNCc2ccc(-c3cccc(-c4nc5cccc(C)c5[nH]4)c3)cc2)C1.O=C(O)C(F)(F)F` (stereo not given) as the compound, how does the Inhibition read?
**A.** 99%

**Q.** With `CCOC(=O)N1CCN(CCCNc2c3ccccc3nc3ccccc23)CC1.Cl` as the compound, how does the Inhibition read?
**A.** 20%

**Q.** `COc1cc(C=C(C2=NC(=O)CS2)c2nc3cccnc3n2C)ccc1O` was tested. Which Inhibition did it give?
**A.** 48%

**Q.** `CCN(CC)CCN(Cc1ccc(-c2ccc(C(F)(F)F)cc2)cc1)C(=O)Cn1c(CCc2cccc(F)c2F)cc(=O)c(C)c1C.O=C(O)C(O)C(O)C(=O)O` was tested. Which Inhibition did it give?
**A.** 87%

**Q.** Which Inhibition does the source give for `Clc1ccc2nnc(-c3c(Cl)cccc3Cl)n2n1` here?
**A.** 60%

What follows are compounds tested on HepG2 (assay: GSK_TCMDC: Percent inhibition of human HepG2 cell line. Test compounds present at 10uM.).
Assay type: functional

**Q.** Which Inhibition does the source give for `O=C(Nc1cccnc1)c1cn(-c2ccccc2)nc1-c1cccs1` here?
**A.** 3%

**Q.** How did the Inhibition turn out when `O=c1ccc(CNc2nc(NCCc3ccccc3)nc3ccc(Cl)cc23)c[nH]1` was run?
**A.** 9%

**Q.** For `CCCCCCCN1CCC(NC(=O)Nc2ccnc3ccc(OC)cc23)C(C(=O)OCC)C1.O=C(O)C(=O)O` (stereo not given), which Inhibition is on record?
**A.** 11%

**Q.** `COc1ccc(-c2nc3c4ccccc4c4ccc(I)cc4c3[nH]2)cc1` was tested. Which Inhibition did it give?
**A.** 4%

**Q.** `COc1ccc(CCNc2nc(SCc3ccccc3Cl)nc3ccccc23)cc1OC` was tested. Which Inhibition did it give?
**A.** 27%

**Q.** With `COc1ccc(NC(=O)CCNc2cc(C)nc(NCCOc3ccccc3)n2)cc1.O=C(O)C(F)(F)F` as the compound, how does the Inhibition read?
**A.** 0%

**Q.** How did the Inhibition turn out when `C[C@@H]([C@@H](CCCc1ccc(Cl)cc1)C(=O)N[C@H](C(=O)Nc1cccnc1)C(C)(C)C)N(O)C=O` was run?
**A.** 7%

**Q.** Which Inhibition does the source give for `Cc1cc(Nc2ccc3c(c2)CCC3)n2ncnc2n1` here?
**A.** 4%

**Q.** Which Inhibition does the source give for `COCc1nc(N)nc(N)c1-c1ccc(Cl)c(Cl)c1` here?
**A.** 4%

**Q.** Which Inhibition does the source give for `CCOC(=O)c1ccc(NC(=O)Nc2cccc(-c3cccc(-c4nc5ccccc5[nH]4)c3)c2)cc1` here?
**A.** 76%

**Q.** For `C=CCn1c(Sc2ccc(C#N)c([N+](=O)[O-])c2)nnc1-c1cccc(Cl)c1`, which Inhibition is on record?
**A.** 41%

**Q.** How did the Inhibition turn out when `c1ccc(CN2CCC(NCc3cccc(-c4cncc5ccccc45)c3)CC2)cc1` was run?
**A.** 29%

**Q.** With `CCOc1c(OC)ccc2c1CCN(CCN1CCC(CNC(=O)c3ccc(-c4ccc(C(F)(F)F)cc4)cc3)CC1)C2` as the compound, how does the Inhibition read?
**A.** 54%

**Q.** `Cl.Nc1c2c(nc3ccc(NC(=O)c4ccc([N+](=O)[O-])cc4)cc13)CCCC2` was tested. Which Inhibition did it give?
**A.** 19%

**Q.** Which Inhibition does the source give for `CCCC(CCC)n1ccc2c3c(N)nc(N)nc3ccc21.Cl` here?
**A.** 66%

**Q.** Which Inhibition does the source give for `CCCNC(=O)C1Cc2cc(OC)c(OC)cc2C2(N1)C(=O)N(Cc1cccc(OC)c1)c1ccccc12` (stereo not given) here?
**A.** 11%

**Q.** For `CCc1c[nH]c2c(N3CCCS3(=O)=O)cc(C(=O)N[C@@H](Cc3ccccc3)[C@H](O)CNC3CCCCC3)cc12.O=CO`, which Inhibition is on record?
**A.** 6%

**Q.** With `Cc1ccc(CNC(=O)[C@H](Cc2ccccc2)Nc2cc(C)nc(Nc3ccccc3)n2)cc1.O=C(O)C(F)(F)F` as the compound, how does the Inhibition read?
**A.** 16%

**Q.** With `NC(=O)c1cccc(C(=O)Nc2cccc(-c3cccc(-c4nc5ccccc5[nH]4)c3)c2)c1` as the compound, how does the Inhibition read?
**A.** 32%

**Q.** With `CCOc1ncccc1CN1CCC(N2CCc3cc(NC(=O)c4cc(C)on4)ccc32)C1` (stereo not given) as the compound, how does the Inhibition read?
**A.** 0%

**Q.** For `CCCCCCOc1ccc(N2C(N)=NC(N)=NC2(C)C)cc1.Cl`, which Inhibition is on record?
**A.** 5%

**Q.** `CC(C(=O)NC1CCN(c2ccnc(Nc3ccc(F)cc3)n2)C1)c1ccc(Cl)cc1` (stereo not given) was tested. Which Inhibition did it give?
**A.** 17%

**Q.** `Cc1ccc(NC(=O)c2ccc(N3CCC(c4ccccc4C)CC3)nc2)cc1.O=C(O)C(F)(F)F` was tested. Which Inhibition did it give?
**A.** 49%

**Q.** How did the Inhibition turn out when `Cc1cccc2nc(-c3ccc(-c4ccc(CN5CCN(CCN6CCOCC6)CC5)cc4)s3)[nH]c12.O=C(O)C(F)(F)F` was run?
**A.** 41%

**Q.** For `Cc1cccc2nc(-c3ccc(-c4ccc(NC(=O)C(=O)c5cccn5C)cc4)cc3)[nH]c12`, which Inhibition is on record?
**A.** 40%

**Q.** With `O=C(O)C(F)(F)F.OCCN1CCN(Cc2ccc(-c3cccc(-c4nc5cc(C(F)(F)F)ccc5[nH]4)c3)cc2)CC1` as the compound, how does the Inhibition read?
**A.** 29%

**Q.** `CCCc1cc(=O)[nH]c(-n2nc(C)cc2NC(=O)C(CC)c2ccccc2)n1` (stereo not given) was tested. Which Inhibition did it give?
**A.** 41%

**Q.** With `COc1ccc2c(c1)ncn2-c1cc(OCc2ccncc2Br)c(C(N)=O)s1` as the compound, how does the Inhibition read?
**A.** 14%

**Q.** For `O=C(C=Cc1ccc(Cl)c(Cl)c1)NCCCCCN1CCC(CCNC(=O)c2ccc3c(c2)OCO3)CC1`, which Inhibition is on record?
**A.** 35%

**Q.** How did the Inhibition turn out when `CCCNCc1ccc(-c2ccc(CN(CCOC)C(=O)c3ccco3)cc2)nc1.O=C(O)C(F)(F)F` was run?
**A.** 1%

**Q.** `Cc1nc2nc(N)nc(N)c2c(C)c1Cc1cccc(C(F)(F)F)c1.Cl` was tested. Which Inhibition did it give?
**A.** 65%

**Q.** How did the Inhibition turn out when `CC(=O)Nc1cccc(C(=O)Nc2ccc(-c3cccc(-c4nc5cccc(C)c5[nH]4)c3)cc2)c1` was run?
**A.** 86%

**Q.** How did the Inhibition turn out when `COc1cc(C)nc2ccc(NC(=O)COCC(=O)Nc3ccc4nc(C)cc(OC)c4c3)cc12` was run?
**A.** 67%

**Q.** `Oc1ccc2[nH]c(-c3cccc(F)c3)nc2c1CN1CCCC1` was tested. Which Inhibition did it give?
**A.** 0%

**Q.** For `Cc1[nH]cnc1CSCCN/C(=N\C#N)NCCCCCCCCN/C(=N/C#N)NCCSCc1nc[nH]c1C`, which Inhibition is on record?
**A.** 1%

**Q.** How did the Inhibition turn out when `C=CCOC(=O)N1CCC(CNCc2ccc(-c3cccc(-c4nc5cccc(C)c5[nH]4)c3)cc2)C1.O=C(O)C(F)(F)F` (stereo not given) was run?
**A.** 25%

**Q.** For `CCOC(=O)N1CCN(CCCNc2c3ccccc3nc3ccccc23)CC1.Cl`, which Inhibition is on record?
**A.** 5%

**Q.** Which Inhibition does the source give for `COc1cc(C=C(C2=NC(=O)CS2)c2nc3cccnc3n2C)ccc1O` here?
**A.** 7%

**Q.** Which Inhibition does the source give for `CCN(CC)CCN(Cc1ccc(-c2ccc(C(F)(F)F)cc2)cc1)C(=O)Cn1c(CCc2cccc(F)c2F)cc(=O)c(C)c1C.O=C(O)C(O)C(O)C(=O)O` here?
**A.** 35%

**Q.** With `Clc1ccc2nnc(-c3c(Cl)cccc3Cl)n2n1` as the compound, how does the Inhibition read?
**A.** 29%
